Data published in PubChem BioAssay (NCI).
Compounds without any hit were thinned out: in the full panel of roughly 83,000, 20% have a hit.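 Compound tested at a single concentration for 48 hours in 96-well plates; a percent growth value below 10 was scored as active.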 Unmarked numbers belong to inactive results. Activity calls are given as the source filed them.

Key:
Test in all cases: NCI-60 one-dose screen, 48 h (100 = growth as untreated, 0 = no growth, -100 = all killed)
NCI-H23 lung = conditions: 10 µM unless noted
NCI-H226 lung = conditions: 10 µM unless noted
NCI-H322M lung = conditions: 10 µM unless noted
HOP-62 NSCLC = conditions: 10 µM unless noted
NCI-H460 lung = conditions: 10 µM unless noted
HOP-92 NSCLC = conditions: 10 µM unless noted
NCI-H522 lung = conditions: 10 µM unless noted
A549/ATCC NSCLC = conditions: 10 µM unless noted
786-0 renal = conditions: 10 µM unless noted
COLO 205 colon = conditions: 10 µM unless noted
DU-145 prostate = conditions: 10 µM unless noted
K-562 leukemia = conditions: 10 µM unless noted
MALME-3M melanoma = conditions: 10 µM unless noted
MDA-MB-231 breast = conditions: 10 µM unless noted
RXF 393 renal = conditions: 10 µM unless noted
SF-268 CNS = conditions: 10 µM unless noted
SF-295 CNS = conditions: 10 µM unless noted
SF-539 CNS = conditions: 10 µM unless noted
UACC-257 melanoma = conditions: 10 µM
M14 melanoma = conditions: 10 µM unless noted

SMILES | growth (NCI-H23 lung) | growth (NCI-H226 lung) | growth (NCI-H322M lung) [%] | growth (HOP-62 NSCLC) [%] | growth (NCI-H460 lung) | growth (HOP-92 NSCLC) | growth (NCI-H522 lung) | growth (A549/ATCC NSCLC) [%] | growth (786-0 renal) [%] | growth (COLO 205 colon) | growth (DU-145 prostate) [%] | growth (K-562 leukemia) | growth (MALME-3M melanoma) [%] | growth (MDA-MB-231 breast) [%] | growth (RXF 393 renal) | growth (SF-268 CNS) | growth (SF-295 CNS) | growth (SF-539 CNS) | growth (UACC-257 melanoma) [%] | growth (M14 melanoma)
CCNCc1c(-c2cccc(OC(F)(F)F)c2)[nH]c2ccc(N3CCCC3)cc2c1=O | 24.9% | 37.1% | 30.3 | 29.2 | 8.9% (active) | 43.4% | 32.5% | 40.2 | 28.2 | 17.9% | 15 | 6.77% (active) | 39.5 | 20 | -9.04% (active) | 45.1% | 3.08% (active) | 2.73% (active) | 62.2 | -0.303% (active)
O=S(=O)(Nc1cc(Cl)cc(Cl)c1)c1ccc(-c2cnc(C3CC3)o2)cc1 | 42.9% | 43.4% | 49.9 | 43.1 | 18.7% | 64.6% | 33.9% | 43.1 | 50.3 | 14.2% | 22.3 | 14.4% | 60.4 | 47.5 | 8.4% (active) | 66.6% | 17.4% | 13.7% | 75.1 | 19.9%
CCCC(=O)NC(c1cccnc1)c1cc(C(C)=O)c2cccnc2c1O (stereo not given) | 48.6% | 25% | 26.9 | 26.2 | 12.1% | 43.3% | 18.6% | 18.9 | 32.2 | 15.6% | 39.9 | 32.2% | 38.8 | 36.9 | 31.7% | 27.2% | 13.9% | 25.1% | 42.4 | 12.7%
Cc1cn(-c2cc(NC(=O)c3cncc(C#Cc4cnc5ccc(OCCCS(C)(=O)=O)nn45)c3)cc(C(F)(F)F)c2)cn1 | -5.32% (active) | 4.42% (active) | 24.4 | 25.5 | 18.6% | -34.5% (active) | 3.59% (active) | 48 | 12.4 | -30.3% (active) | 12.6 | 11% | 11.7 | 14.4 | -74.5% (active) | -5.33% (active) | 54.6% | 6.3% (active) | 64.4 | 18%
C#CCOc1ccc(C(Nc2ccc(Cl)cc2)c2nnnn2C2CCCCC2)cc1 (stereo not given) | 91.7% | 88.4% | 93.6 | 83.4 | 83.1% | 81.8% | 81% | 78.8 | 92.5 | 97.9% | 93.8 | 82.2% | 98.8 | 76.9 | 87% | 80.2% | 74.5% | 98.6% | 86.2 | 99.4%
COc1ccc(-c2cc(-c3ccc(Cl)cc3)nc3nc(N)nn23)cc1 | 108% | 99.6% | 102 | 107 | 107% | 102% | 93.9% | 93.8 | 87.7 | 105% | 101 | 116% | 118 | 104 | 91.8% | 89.9% | 97.3% | 95.5% | 109 | 117%
CC(=O)C1=NN(c2ccc(Cl)cc2)C(=O)CN1C | 94.9% | 105% | 101 | 103 | 108% | 107% | 95.6% | 96.2 | 91.2 | 106% | 107 | 114% | 107 | 105 | 121% | 108% | 95.5% | 97.8% | 101 | 101%
CCOC(=O)c1c(NC(=O)c2ccc(F)cc2F)sc2c1CCC(=O)C2 | 103% | 107% | 102 | 104 | 102% | 107% | 51.6% | 92.8 | 100 | 109% | 94.9 | 86.7% | 118 | 97.2 | 117% | 91.9% | 95.1% | 79.3% | 102 | 111%
